Assay results from PubChem BioAssay AID588475 (Sanford-Burnham Center for Chemical Genomics, 2011).
In all, about 350,000 compounds went through this assay and about 2,100 (0.6%) were called active. The list comes from a sample in which actives are over-represented; it also holds similar structures and randomly drawn compounds. A number with no mark means an inactive call.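 How the source made its calls: active means inhibition of the ligand-induced calcium signal above about 50% at the single tested concentration (limit read from the data); inactive means the rest.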

Experiment: blockers of CRF-evoked CRF-R2/CRF-BP calcium response – cell-based, HEK293, calcium dye fluorescence, uHTS, primary screen (AID 588475)
Conditions: CRF-induced calcium fluorescence, at 11.8 µM, active compounds read high

**Q.** With `CCCCCn1c(=O)c(C(=O)Nc2c(C)n(C)n(-c3ccccc3)c2=O)c(O)c2ccccc21` as the compound, how does the inhibition read?
**A.** 56.7% (active)

**Q.** Which inhibition does the source give for `O=C(COc1ccc2ccccc2c1)N1CCN(Cc2ccncc2)CC1` here?
**A.** -1.35%

**Q.** For `CCCCn1c(=O)c(C(=O)Nc2ccccc2Cl)c(O)c2ccccc21`, which inhibition is on record?
**A.** -17.9%

**Q.** With `CCCCCn1c(=O)c(C(=O)NCc2ccccc2)c(O)c2ccccc21` as the compound, how does the inhibition read?
**A.** 3.02%

**Q.** Which inhibition does the source give for `O=c1c2ccccc2nc(-c2ccc(Cl)cc2Cl)n1-c1ccncc1` here?
**A.** 13.6%
